Assay [1] is described as follows: CCTE_Mundy_HCI_Cortical_NOG_NeuronCount: CCTE's Neurite Outgrowth Assay in rat cortical cells for Neuron Count, Mundy Lab (AID 2284236).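 Also: neurons counted by imaging betaIII-tubulin and Hoechst stained cortical cells; cells exposed to compound for about 48 hours before fixation.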 Summed up: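 Read-out: neuron number by high-content imaging of betaIII-tubulin (Alexa Fluor-488) and Hoechst-labelled rat primary cortical cells.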
Assay [2] is described as follows: CCTE_Mundy_HCI_hNP1_Casp3_7: CCTE's Caspase-Glo 3/7 Assay in human neuroprogenitor cells for Apoptosis, Mundy Lab (AID 2284240; active = hit-call score of the fitted dose curve at least 0.9, where 1 is the maximum; inactive = score below 0.9). Summed up: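 Neuroepithelial-lineage stem cells from WA09 embryonic cells were treated with chemicals after 40–44 h of culture. Twenty-four hours later, caspase-3/7 activation was detected luminescently after a 30 min room-temperature reagent step, with DMSO as baseline.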

Assay [3] can be described thus: CCTE_Mundy_HCI_hNP1_CellTiter: CCTE's Cell Titer-Glo 2 Assay in human neuroprogenitor cells for Viability, Mundy Lab (AID 2284241).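 As to AC50: a hit is a drop in ATP luminescence versus DMSO meaning reduced viability.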 The method in brief:
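Measures ATP content in human neural progenitors derived from WA09 embryonic cells. Read-out at 26.5 hours after dosing, with DMSO serving as the negative control and baseline.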

Assay [4] in a line: CCTE_Mundy_HCI_Cortical_Synap_Neur_Matur_NeuronCount: CCTE's Synaptogenesis and Neurite Maturation Assay in rat cortical cells for Neuron Count, Mundy Lab (AID 2284242).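 As to AC50: neuron number from Hoechst nuclei and MAP2 staining by high-content imaging; hits reduce neuron count versus DMSO baseline.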 The method in brief: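 Cortical cells from rat are plated, treated with AraC at DIV 5, and exposed to test chemicals with a media change at DIV 7. At DIV 12 they are fixed and immunostained (MAP2, synaptophysin), and imaged neuron counts are compared against DMSO controls.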

The nature of assay [5]: UKN2_HCS_IMR90_cell_viability: Viability Assessment in the University of Konstanz (UKN) Leist Lab Neural Crest Cell Migration Assay in human induced IMR90 Pluripotent Stem Cells (UKN2) (AID 2284233; active = hit-call score of the fitted dose curve at least 0.9, where 1 is the maximum; inactive = score below 0.9;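 also: viability of neural crest cells differentiated from IMR90 iPSC measured by calcein-AM fluorescence imaging; cells exposed to compound for 24 h after a 24 h migration phase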). The method in brief:
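cMINC format, iPSC-derived neural crest (IMR90); 24 h migration (EGF/FGF, N2-S), then 24 h toxicant. Calcein-AM/H-33342 stain 30 min; fluorescence intensity by HCS; DMSO-normalised, bidirectional fitting.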

A short description of assay [6]: TAMU_HCS_1.5hr_SingleDonor1434_Cytotoxicity: Cytotoxicity Assessment using High-content Screening (HCS) Fluorescent Imaging for the Texas A&M University (TAMU) 1.5-hr Human Induced Pluripotent Stem Cell (iPSC)-derived Cardiotoxicity Assay (AID 2284234). The method in brief: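 Nuclear counts from Hoechst 33342 imaging define cytotoxicity here, with EC10 (10% cell-count loss relative to DMSO) as point of departure. iPSC cardiomyocytes received 0.2-100 uM test chemical in 0.5% DMSO for 1.5 h at 37 C.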

The nature of assay [7]: UKN4_HCS_LUHMES_cell_viability: Viability Assessment in the University of Konstanz (UKN) Leist Lab Neurite Outgrowth Assay in human LUHMES cells (UKN4) (AID 2284232; active = hit-call score of the fitted dose curve at least 0.9, where 1 is the maximum; inactive = score below 0.9). The method in brief:
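Cells switched to differentiation medium at day 0, replated on day 2 in medium lacking cAMP and GDNF, and compound-treated once attached. Live staining began 23.5 h later, imaging followed at 24 h.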

Assay [8] in a line: TAMU_PeakParms_SingleDonor1434_QT: Texas A&M University (TAMU) 1.5-hr Human Induced Pluripotent Stem Cell (iPSC)-derived Cardiomyocytes Calcium (Ca+2) Flux Assay for Cardiotoxicity: QT (decay-rise ratio) (AID 2284235). Summed up: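 Decay/rise ratio of calcium-flux fluorescence scored after 90 min exposure (37C) of donor 1434 iPSC cardiomyocytes to 0.2–100 uM (0.5% DMSO). Beat-cessation and severe-notch points removed; POD is EC05, a 5% rise over DMSO.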

Read-out in assay [9]: Vascular cell adhesion molecule 1 (VCAM1), VCAM1 (gene 7412)
Description: BSK_MyoF_VCAM1: BioMAP Diversity Plus: MyoF Assay for Vascular cell adhesion molecule 1 (VCAM1) Biomarker Activity (AID 2284231; active = hit-call score of the fitted dose curve at least 0.9, where 1 is the maximum; inactive = score below 0.9). Conditions: primary human lung fibroblasts. The method in brief:
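Primary human lung fibroblasts (BioMAP MyoF system) dosed with chemical, VCAM-1 measured by ELISA 24 hours later. Fitted in the positive direction against DMSO; parallel SRB staining assessed cytotoxicity.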

Read-out in assay [10]: Collagen I, COL1A1 (gene 1277)
Description: BSK_MyoF_CollagenI: BioMAP Diversity Plus: MyoF Assay for Collagen I Biomarker Activity (AID 2284238; active = hit-call score of the fitted dose curve at least 0.9, where 1 is the maximum; inactive = score below 0.9). The settings on record: primary human lung fibroblasts. The method in brief: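 Primary human lung fibroblasts (MyoF system) treated 24 h; Collagen I quantified by ELISA and fitted in positive direction against DMSO. Parallel SRB total-protein staining assessed overt cytotoxicity.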

Read-out in assay [11]: Collagen III, COL3A1 (gene 1281)
Description: BSK_MyoF_CollagenIII: BioMAP Diversity Plus: MyoF Assay for Collagen III Biomarker Activity (AID 2284239; active = hit-call score of the fitted dose curve at least 0.9, where 1 is the maximum; inactive = score below 0.9). The settings on record: primary human lung fibroblasts. Summed up:
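Primary human lung fibroblasts (BioMAP MyoF system) exposed 24 h. Collagen III measured by ELISA; positive-direction fit relative to DMSO.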

Read-out in assay [12]: Interleukin 17F (IL17F), IL17F (gene 112744)
Description: BSK_BT_xIL17F: BioMAP Diversity Plus: BT Assay for Interleukin 17F (IL17F) Biomarker Activity (AID 2284243; active = hit-call score of the fitted dose curve at least 0.9, where 1 is the maximum; inactive = score below 0.9). Conditions: primary human B cells with PBMC. The method in brief: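 Human PBMC co-cultured with B cells, compound exposure 24 h; secreted IL-17F quantified by Luminex xMAP, referenced to DMSO control. PBMC viability measured in parallel by Alamar Blue reduction.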

Read-out in assay [13]: Actin alpha 1 (ACTA1), ACTA1 (gene 58)
Description: BSK_MyoF_ACTA1: BioMAP Diversity Plus: MyoF Assay for Actin alpha 1 (ACTA1) Biomarker Activity (AID 2284244; active = hit-call score of the fitted dose curve at least 0.9, where 1 is the maximum; inactive = score below 0.9). The settings on record: primary human lung fibroblasts. Summed up:
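Cells were exposed to chemical for 24 h before a-SMA levels were quantified by ELISA in human lung fibroblasts. Increases were fitted against DMSO as negative control; parallel SRB staining (0.1% after 10% TCA fixation, 560 nm) assessed cytotoxicity.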

Read-out in assay [14]: Interleukin 2 (IL2), IL2 (gene 3558)
Description: BSK_BT_xIL2: BioMAP Diversity Plus: BT Assay for Interleukin 2 (IL2) Biomarker Activity (AID 2284245; active = hit-call score of the fitted dose curve at least 0.9, where 1 is the maximum; inactive = score below 0.9). The settings on record: primary human B cells with PBMC. Summed up: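 The BT system combines human B cells with peripheral blood mononuclear cells. Twenty-four hours after chemical dosing, secreted IL-2 was measured with xMAP bead technology, and responses were analyzed as increases over DMSO controls.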

Read-out in assay [15]: Basic fibroblast growth factor (bFGF), FGF2 (gene 2247)
Description: BSK_MyoF_bFGF: BioMAP Diversity Plus: MyoF Assay for Basic fibroblast growth factor (bFGF) Biomarker Activity (AID 2284246; active = hit-call score of the fitted dose curve at least 0.9, where 1 is the maximum; inactive = score below 0.9). The settings on record: primary human lung fibroblasts. The method in brief:
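Chemicals are added to human lung fibroblast cultures and incubated 24 h. bFGF is then measured by ELISA, while parallel cultures receive SRB staining for total protein as a cytotoxicity check. Data are fitted upward against DMSO.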

Read-out in assay [16]: Collagen IV, COL4A1 (gene 1282)
Description: BSK_MyoF_CollagenIV: BioMAP Diversity Plus: MyoF Assay for Collagen IV Biomarker Activity (AID 2284247; active = hit-call score of the fitted dose curve at least 0.9, where 1 is the maximum; inactive = score below 0.9). Conditions: primary human lung fibroblasts. The method in brief:
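Human lung fibroblast system, 24 h chemical exposure. Endpoint: Collagen IV by ELISA, upward fit vs DMSO.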

Read-out in assay [17]: Monokine induced gamma interferon (MIG), CXCL9 (gene 4283)
Description: BSK_KF3CT_MIG: BioMAP Diversity Plus: KF3CT Assay for Monokine induced gamma interferon (MIG) Biomarker Activity (AID 2284248; active = hit-call score of the fitted dose curve at least 0.9, where 1 is the maximum; inactive = score below 0.9). Conditions: primary human keratinocytes with fibroblasts. Summed up: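 Human keratinocyte–foreskin fibroblast co-culture; MIG measured by ELISA 24 h after chemical dosing, fitted upward versus DMSO. Cytotoxicity was assessed in parallel cultures by SRB total-protein staining read at 560 nm.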

Read-out in assay [18]: Vascular cell adhesion molecule 1 (VCAM1), VCAM1 (gene 7412)
Description: BSK_BF4T_VCAM1: BioMAP Diversity Plus: BF4T Assay for Vascular cell adhesion molecule 1 (VCAM1) Biomarker Activity (AID 2284249; active = hit-call score of the fitted dose curve at least 0.9, where 1 is the maximum; inactive = score below 0.9). The settings on record: primary human bronchial epithelial cells with fibroblasts. Summed up:
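Cell-surface VCAM-1 quantified by ELISA after 24 h chemical exposure of human bronchial epithelial/dermal fibroblast co-cultures, with SRB staining in parallel wells for cytotoxicity; DMSO baseline, positive-direction fitting.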

Read-out in assay [19]: Collagen I, COL1A1 (gene 1277)
Description: BSK_hDFCGF_CollagenI: BioMAP Diversity Plus: hDFCGF Assay for Collagen I Biomarker Activity (AID 2284250; active = hit-call score of the fitted dose curve at least 0.9, where 1 is the maximum; inactive = score below 0.9). Conditions: primary human foreskin fibroblasts. The method in brief: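 Collagen I ELISA, primary human foreskin fibroblasts, 24 h chemical exposure, DMSO = negative control/baseline, positive fitting direction.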

Read-out in assay [20]: Interferon-inducible T-cell alpha chemoattractant (ITAC), CXCL11 (gene 6373)
Description: BSK_hDFCGF_ITAC: BioMAP Diversity Plus: hDFCGF Assay for Interferon-inducible T-cell alpha chemoattractant (ITAC) Biomarker Activity (AID 2284251; active = hit-call score of the fitted dose curve at least 0.9, where 1 is the maximum; inactive = score below 0.9). The settings on record: primary human foreskin fibroblasts. Summed up:
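Chemical dosing of primary human foreskin fibroblast cultures preceded ELISA measurement of I-TAC at 24 h. Response was analysed in the positive direction using DMSO as baseline, while parallel SRB staining measured cytotoxicity.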

Where “and” joins values, the source holds several entries; their conditions need not be identical. Identical values can stand only once. Inconclusive results are not listed. A structure can be active in one record and inactive in another. Calls of active or inactive are those of the source. The calls were made as follows, unless noted: active = hit-call score of the fitted dose curve at least 0.9, where 1 is the maximum; inconclusive = response in the unintended direction; inactive = score below 0.9.

For orientation: AC50 means the midpoint of the concentration-response curve, whichever way the signal moves.

On to `[O-][Cl+]O`, for which the outcome in assay [1], in assay [2], in assay [3] and in assay [4] was inactive.

Take `Nc1cc(Cl)cc(C(=O)O)c1Cl`: the result in assay [2], in assay [3] and in assay [4] was inactive.

Turning to `CNC(=O)Oc1cccc2c1OC(C)(C)C2`, the molecule was called inactive in assay [5], in assay [1], in [2], in assay [3] and in [4].

Turning to `CCCCCCCCn1sccc1=O`, in assay [6], the AC50 is 7.87 µM (active).

For `CCCCOC(=O)c1ccccc1C(=O)OCc1ccccc1`, the call in assay [5], in [1] and in assay [2] was inactive. Besides, in [4], the AC50 is 50.5 µM (active).

Take `O=P(OCCCl)(OCCCl)OCCCl`: the call in assay [6] was inactive.

On to `c1ccc(N=Nc2ccccc2)cc1`, for which the result in assay [6] was inactive.

As for `CCC[CH2][Sn]([Cl])([CH2]CCC)[CH2]CCC`, the AC50 in assay [7] was 0.159 µM (active); in assay [5], 0.344 µM (active); in [1], 0.079 µM (active); in assay [2], 4.18 µM (active); in assay [3] it was 0.335 µM (active); in [4], 0.0308 µM (active).

Consider `CN(C)[C@@H]1C(=O)C(C(N)=O)=C(O)[C@@]2(O)C(=O)C3=C(O)c4c(O)cccc4[C@@](C)(O)[C@H]3C[C@@H]12`, for which the result in assay [1], in [2] and in assay [3] was inactive.

`COP(=S)(OC)SCN1C(=O)c2ccccc2C1=O`: the molecule was classed as inactive in assay [5], in [1], in assay [2], in assay [3] and in [4].

`CC(C)(C)C(O)(CCc1ccc(Cl)cc1)Cn1cncn1` (stereo unspecified): the molecule was classed as inactive in assay [6], in assay [3] and in assay [4]. Besides, the concentration at half-maximal activity (AC50) in assay [8] is 18.2 µM (active); in assay [2], 9.92 µM (active).

With `CCNS(=O)(=O)C(F)(F)C(F)(F)C(F)(F)C(F)(F)C(F)(F)C(F)(F)C(F)(F)C(F)(F)F`, the AC50 in assay [9] is 30 µM (active) and 40.3 µM (active); in assay [10] it was 50.6 µM (active) and 44.6 µM (active); in assay [11] it was 44.1 µM (active) and 45 µM (active); in assay [12], 21.4 µM (active) and 37.4 µM (active); in assay [13] it was 21.5 µM (active) and 30 µM (active); in assay [15], 46.5 µM (active) and 50.8 µM (active). Besides, the concentration at half-maximal activity (AC50) in assay [16] is 54.7 µM (active) and 7.29 µM (active); in [17] it was 46 µM (active); in assay [18], 15.4 µM (active) and 14.3 µM (active); in assay [19], 46.9 µM (active) and 38.3 µM (active); in assay [20] it was 24.8 µM (active) and 27.5 µM (active). Also, the result in assay [14] and in [17] was inactive.

For the molecule `COC(=O)Nc1nc2ccccc2[nH]1`, the call in assay [5], in [1] and in [4] was inactive. The AC50 in [2] is 6.5 µM (active); in assay [3], 9.91 µM (active).

With `ClC1=C(Cl)[C@]2(Cl)[C@H]3[C@H]([C@@H]4C=C[C@H]3C4)[C@@]1(Cl)C2(Cl)Cl`, the concentration at half-maximal activity (AC50) in assay [6] was 83 µM (active). For the same molecule, the result in assay [8] was inactive.

Consider `Clc1ccc(C(c2ccc(Cl)cc2)C(Cl)(Cl)Cl)cc1`, for which the concentration at half-maximal activity (AC50) in assay [6] was 50 µM (active). In addition, in assay [8], the outcome was inactive.

Turning to `C1=Cc2cccc3cccc1c23`, the molecule was classed as inactive in [6] and in [8].

Turning to `CC(C)COC(=O)c1ccccc1C(=O)OCC(C)C`, the molecule was called inactive in [5], in assay [1], in assay [2] and in assay [3]. For the same molecule, in assay [4], the AC50 is 80.3 µM (active).

Consider `OCCOCCO`, for which the molecule was classed as inactive in assay [2], in assay [3] and in assay [4].

As for `ClC1=C(Cl)C2(Cl)C3C(Cl)C=CC3C1(Cl)C2(Cl)Cl` (stereo unspecified), the AC50 in [6] was 50 µM (active); in assay [1] it was 26.5 µM (active); in assay [2], 90.2 µM (active); in [3], 13.4 µM (active); in assay [4] it was 11.5 µM (active). The outcome in assay [8] was inactive.

The values are drawn from PubChem BioAssay (EPA / NIEHS).
